Compound activity (PubChem BioAssay)
TROY signal inh = blocks TROY-dependent signaling in reporter cells; Q293 LMP1-TROYcd NF-kB luciferase reporter, 4 h; inhibition, % at 10 µM; hit rate 0.98% among 360,000;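 active = compounds whose plate-normalised and pattern-corrected inhibition of the luciferase reporter signal at the single screening dose is 50% or more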
TWEAK Fn14 block = blocks TWEAK-Fn14 interaction in a reporter cell assay; TWEAK-stimulated Fn14 reporter cells, luciferase luminescence, 8 h; inhibition, % at 10 µM; hit rate 2% among 360,000; AID 1159606; in the data active = inhibition above about 50%
HSP90 inh = inhibitors of HSP90 luciferase refolding in rabbit reticulocyte lysate | luciferase refolding luminescence, 3 h | inhibition, % at 5.6 µM | hit rate 0.91% among 290,000 | AID 1789;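 active = inhibition above the screen-wide mean plus 3 SD, computed separately per campaign, cut at about 16% in these data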;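 also: inhibitors lower the luminescence because luciferase stays unfolded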
Platelet DG rel = platelet dense granule release activity; human platelet-rich plasma, SFLLRN dense granule ATP release, luminescence; inhibition, %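 (compounds screened at 7.5 µM in platelet-rich plasma)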; hit rate 0.22% among 300,000;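 active = mean replicate score, as percent of positive control, at or above 50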
PPC-1+TRAIL kill = compounds killing PPC-1 cancer cells with TRAIL present (potentiator screen, no TRAIL-free arm); PPC-1 cells + TRAIL, ATPLite viability luminescence; cell killing (% activity), % at 4 µM or 5 µM; hit rate 0.41% among 220,000;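 active = cell killing above 50% in the first pass at 4 µM, then a duplicate retest at 5 µM averaging 50% or more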
C8 TRAIL sens = caspase-8 TRAIL sensitization. NB7+C8 cells + TRAIL, ATPlite viability luminescence. inhibition (viability loss, TRAIL sensitization), % at 10 µM. hit rate 1% among 360,000. AID 624354;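 active = compounds causing at least 50% loss of cell viability in the single-dose screen, relative to plate controls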
Numbers stand for hits; - = inactive; . = no result given. The list is not random: actives were taken first. Their share in the collection is about 3.5%.

SMILES	TROY signal inh	TWEAK Fn14 block	HSP90 inh	Platelet DG rel	PPC-1+TRAIL kill	C8 TRAIL sens
COC(=O)c1cc(=O)n(Cc2ccc(OC)c(OC)c2)c(=Nc2ccc(F)cc2)s1	-	65	-	-	-	-
COc1ccc(CCN2C(=O)c3cccc4c(C(=O)N5CCCCC5)ccc(c34)C2=O)cc1OC	57	78	-	-	-	-
CCOC(=O)C1CNc2cc(S(=O)(=O)CC)ccc2O1 (centres undefined)	-	-	-	-	-	-
O=C(NC1CCCC1)C1c2ccccc2OCC(=O)N1Cc1ccco1 (centres undefined)	-	-	.	.	.	-
COc1ccc2nc(NC(=O)c3cccc(N4C(=O)CCC4=O)c3)sc2c1	-	-	.	.	.	58
OCc1ccccc1-c1cnc2sc(NCc3ccc(F)cc3)nn12	-	-	.	.	.	-
Cc1nn(Cc2ccc(Cl)cc2)c(C)c1NC(=O)c1noc2c1CCc1ccccc1-2	57	69	-	-	-	-
CCc1cc2c(=O)c(-c3ccc4c(c3)OCCO4)coc2c(CN2CCCCC2C)c1O (centres undefined)	72	-	-	-	-	-
CCC(=O)c1ccc(OCC(O)Cn2nc(C)c(Br)c2C)cc1 (centres undefined)	-	-	-	-	.	-
CC(C)C(=O)Nc1cccc(COc2ccc(CN(Cc3ccccc3)C(=O)OC(C)(C)C)cc2)c1	-	70	.	.	.	-
O=C(N/N=C/c1ccc(C(F)(F)F)cc1)c1ccc(O)cc1	-	-	-	-	-	-
CCN(CC)C(=O)C1CCCN(c2ncnc3c2cnn3-c2ccc(Cl)cc2)C1 (centres undefined)	63	71	-	-	.	-
CCN(CC(=O)c1c(N)n(C)c(=O)n(C)c1=O)c1cccc2ccccc12	57	99	-	-	-	-
Cc1cc(C)n2c(Nc3ccc4c(c3)OCCO4)c(-c3ccc(C)o3)nc2n1	-	-	-	-	-	-
Cc1ccc(-n2c(N)c(C#N)c(-c3ccccc3)c(C#N)c2=O)cc1	-	-	-	87	-	-
S=c1[nH]nc(-c2ccccc2)n1Cc1ccccc1	-	-	-	-	-	-
Nc1cccnc1S(=O)(=O)c1ccccc1	-	-	-	-	.	-
COC(=O)CSc1nsc(SCC(=O)OC)c1C#N	-	-	-	-	-	-
C=CCn1c(C)cc(C(=O)CN2C(=O)NC3(CCCc4ccccc43)C2=O)c1C (centres undefined)	-	-	-	-	-	-
C#CCNC(=O)C1=C[C@@H](c2ccc3c(c2)OCO3)C[C@@H](OCCCCO)O1	-	-	.	-	.	-
Cc1[nH]n(C(N)=S)c(=O)c1N=Nc1cccc([N+](=O)[O-])c1C	-	-	-	-	.	-
C=CCNC(=S)N/N=C/c1ccc(C(F)(F)F)cc1	-	-	-	-	-	51
CCOC(=O)c1cccc(NC(=O)c2ccc3c(c2)OCO3)c1	-	-	-	-	.	-
CC(C)(C)OC(=O)NCc1ccc(NC(=O)c2nc[nH]c2C(=O)N[C@@H](Cc2ccccc2)C(=O)OCc2ccccc2)cc1	-	-	.	-	-	82.6
O=C(NCC1CCCN(Cc2ccc3nonc3c2)C1)c1ccc(F)cc1 (centres undefined)	71	-	-	-	-	-
SMILES	TROY signal inh	TWEAK Fn14 block	HSP90 inh	Platelet DG rel	PPC-1+TRAIL kill	C8 TRAIL sens
N#Cc1cc2c(nc1SCC(=O)Nc1sc3c(c1C#N)CCC3)CCC2	-	-	-	-	-	-
O=C(c1n[nH]c(=O)c2ccccc12)N1CCOCC1	.	57	-	-	-	-
CCOC(=O)N1CCN(C(=O)C[C@@H]2C[C@@]3(C(=O)OCC)CCC=C3N(Cc3cccc4ccccc34)C2=O)CC1	-	-	.	.	.	-
Cc1ccc(-n2c(O)c(C=Nc3ccc4c(c3)OCO4)c3ccccc3c2=O)cc1C	63	-	-	-	-	-
COc1cc(C(=O)NCCNC(=O)c2ccco2)cc(OC)c1OC	-	-	.	.	.	-
Cc1cccc(NC(=O)Nc2c(C)[nH]c(=O)[nH]c2=O)c1C	-	-	-	-	.	-
CCOc1ccc2nc(NC(=O)c3cccc(-c4cc5ccccc5oc4=O)c3)sc2c1	-	-	-	-	-	71
O=c1cc(-c2ccc(O)c(O)c2)oc2cc(O)cc(O)c12	-	64	.	-	-	-
COc1ccc2c(=O)cc(-c3ccccc3)n(C)c2c1	-	-	-	.	-	55
